# Screening data (PubChem)
# In the library only some 12% were active in any assay of this set; here they are far more common.
# Sfp PPTase inh: inhibitors of Bacillus subtilis Sfp phosphopantetheinyl transferase | Biochemical Sfp PPTase activity, qHTS | actives 3.5% (n = 310,000) | Potency, µM, without a hit: largest response in the series, negative = inhibition, actives largely listed as inhibitors;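 further: the enzyme is Sfp with the accession as filed and its product quenches rhodamine fluorescence; 0% = enzyme reaction without inhibitor and -100% = no enzyme wells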
#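 Reaction rates are the 30-min fluorescence difference (ex 525, em 598 nm) in wells containing 15 nM Sfp, 5 uM rhodamine-CoA and 12.5 uM BHQ-2-YbbR at pH 7.6 with 10 mM MgCl2.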
# JMJD2A Tudor: blocks the human JMJD2A Tudor domain | Potency, µM (top dose mostly 114 µM), inactives show top-dose activity change, negative = inhibition, most hits filed as inhibitors | actives 4.4% (n = 390,000) | O75164 | AID 504339 | AlphaScreen JMJD2A-Tudor / H3K4me3 peptide binding; further: on the % scale 0 is the no-effect control and ±100 the full control effect; nearly all actives have a fitted effect of over 50% in size
# BAZ2B block: blocks human BAZ2B | AID 504333 | Q9UIF8 | Potency, µM (highest dose often 114 µM), without a hit: at the highest dose activity change, negative = inhibition, most hits filed as inhibitors | actives 4.4% (n = 360,000) | AlphaScreen BAZ2B-H3K14Ac peptide displacement; further: on the % scale 0 is the no-effect control and ±100 the full control effect; nearly all actives have a fitted effect of over 60% in size
# Target sequence (Q9UIF8 whole entry, looked up): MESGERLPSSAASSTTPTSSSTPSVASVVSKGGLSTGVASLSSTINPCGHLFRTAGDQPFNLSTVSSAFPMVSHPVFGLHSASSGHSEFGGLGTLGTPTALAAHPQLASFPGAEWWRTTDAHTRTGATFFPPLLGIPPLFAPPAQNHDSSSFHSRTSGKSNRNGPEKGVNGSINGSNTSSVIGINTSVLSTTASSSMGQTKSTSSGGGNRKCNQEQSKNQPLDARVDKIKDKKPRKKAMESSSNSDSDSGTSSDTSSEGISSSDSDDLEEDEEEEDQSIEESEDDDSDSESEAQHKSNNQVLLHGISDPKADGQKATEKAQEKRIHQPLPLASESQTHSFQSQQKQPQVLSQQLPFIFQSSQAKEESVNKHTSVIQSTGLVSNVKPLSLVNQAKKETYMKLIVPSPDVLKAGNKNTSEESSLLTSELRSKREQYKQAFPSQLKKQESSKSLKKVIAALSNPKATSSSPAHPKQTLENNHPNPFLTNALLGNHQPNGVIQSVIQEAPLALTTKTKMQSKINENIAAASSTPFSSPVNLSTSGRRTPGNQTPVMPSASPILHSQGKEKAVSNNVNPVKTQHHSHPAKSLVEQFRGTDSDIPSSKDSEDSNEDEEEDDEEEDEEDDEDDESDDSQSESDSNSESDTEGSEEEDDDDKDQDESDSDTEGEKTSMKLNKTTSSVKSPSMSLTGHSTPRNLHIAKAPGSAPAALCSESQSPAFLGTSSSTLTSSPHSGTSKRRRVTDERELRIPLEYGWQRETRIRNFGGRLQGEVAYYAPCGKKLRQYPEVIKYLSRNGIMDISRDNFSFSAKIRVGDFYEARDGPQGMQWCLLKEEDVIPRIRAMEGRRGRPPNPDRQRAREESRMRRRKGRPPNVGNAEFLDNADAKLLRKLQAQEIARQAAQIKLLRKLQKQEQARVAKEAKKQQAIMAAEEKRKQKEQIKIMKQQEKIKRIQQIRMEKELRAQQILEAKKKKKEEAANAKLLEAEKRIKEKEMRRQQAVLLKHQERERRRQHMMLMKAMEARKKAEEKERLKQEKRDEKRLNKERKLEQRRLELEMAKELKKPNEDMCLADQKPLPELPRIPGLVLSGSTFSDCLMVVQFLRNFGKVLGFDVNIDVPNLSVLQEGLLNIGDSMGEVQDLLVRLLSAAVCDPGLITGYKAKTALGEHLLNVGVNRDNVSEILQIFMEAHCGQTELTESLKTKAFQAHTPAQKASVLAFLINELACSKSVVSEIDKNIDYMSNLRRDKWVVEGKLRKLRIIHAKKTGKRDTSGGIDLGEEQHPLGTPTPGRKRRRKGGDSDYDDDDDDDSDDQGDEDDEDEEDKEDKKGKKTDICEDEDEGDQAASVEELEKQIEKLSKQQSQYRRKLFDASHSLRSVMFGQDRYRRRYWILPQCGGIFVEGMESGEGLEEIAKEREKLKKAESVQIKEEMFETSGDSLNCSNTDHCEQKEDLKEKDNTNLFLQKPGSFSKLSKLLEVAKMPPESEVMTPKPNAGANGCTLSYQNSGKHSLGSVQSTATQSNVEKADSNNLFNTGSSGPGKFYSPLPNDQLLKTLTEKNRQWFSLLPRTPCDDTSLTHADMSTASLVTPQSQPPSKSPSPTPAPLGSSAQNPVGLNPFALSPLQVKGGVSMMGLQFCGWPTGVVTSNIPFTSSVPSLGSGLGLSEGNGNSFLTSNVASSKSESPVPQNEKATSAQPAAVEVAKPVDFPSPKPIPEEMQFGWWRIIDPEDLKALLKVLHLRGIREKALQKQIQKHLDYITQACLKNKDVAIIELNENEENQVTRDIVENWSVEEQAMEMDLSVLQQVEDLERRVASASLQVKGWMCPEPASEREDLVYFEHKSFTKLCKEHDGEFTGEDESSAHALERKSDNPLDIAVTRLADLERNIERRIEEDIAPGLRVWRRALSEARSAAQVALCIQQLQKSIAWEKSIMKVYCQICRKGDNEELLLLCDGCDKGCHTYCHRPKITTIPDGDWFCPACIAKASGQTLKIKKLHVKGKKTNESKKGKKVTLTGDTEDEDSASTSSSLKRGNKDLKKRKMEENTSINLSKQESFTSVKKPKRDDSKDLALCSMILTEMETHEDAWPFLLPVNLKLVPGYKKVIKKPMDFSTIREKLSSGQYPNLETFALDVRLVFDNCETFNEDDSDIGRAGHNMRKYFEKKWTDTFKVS
#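 AlphaScreen displacement of biotin-H3(5-23)K14Ac peptide (50 nM final) from BAZ2B (50 nM final) in PBS pH 7.4, 0.01% Tween-20; complex preformed 30 min RT, then compounds (top 110 uM) 30 min RT, beads 20 min dark.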
# G9a block: inhibitors of human histone lysine methyltransferase G9a | Q96KQ7 | G9a H3K9 monomethylation, AlphaScreen, 2 h | Potency, µM (doses to about 102 µM), without a hit: at the top dose activity, negative = inhibition, usual class: inhibitors | actives 8.8% (n = 350,000) | AID 504332; further: on the % scale 0 is the no-effect control and ±100 the full control effect; nearly all actives have a fitted effect of over 75% in size
#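 AlphaScreen detection with an anti-monomethyl H3K9 antibody quantified product after a 2 h room-temperature reaction containing 500 nM biotinylated H3K9 peptide, 20 µM SAM and 20 nM enzyme, which had been preincubated 15 min with compound.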
# L3MBTL1 block: L3MBTL1 (human) inhibition; Q9Y468; AlphaScreen L3MBTL1–H3K9me1 peptide binding; Potency, µM (doses to about 57.1 µM), for the others: at the top dose activity, negative = inhibition, hits mostly inhibitors; actives 0.66% (n = 230,000); AID 485360; further: on the % scale 0 is the no-effect control and ±100 the full control effect; nearly all actives have a fitted effect of over 60% in size
#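 Read-out is AlphaScreen signal from streptavidin donor and nickel chelate acceptor beads (10 ug/mL final each) bridging L3MBTL1 (50 nM) and biotinylated K9-monomethylated H3(1-15) peptide (75 nM), after 30 min compound exposure at room temperature.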
# HP1b binding inh: blocks HP1-beta chromodomain binding to methylated histone tails; AID 540317; AlphaScreen HP1-beta / biotin-H3K9me3 peptide binding; actives 0.56% (n = 390,000); Potency, µM (top dose mostly 114 µM), for the others: top-dose activity change, negative = inhibition, actives largely listed as inhibitors; P83916; further: nearly all actives have a fitted effect of over 70% in size
#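 AlphaScreen: HP1-beta (50 nM) preformed 30 min with biotin-H3(1-18)K9me3 peptide (50 nM) in PBS pH 7.4, 0.01% Tween-20. Compound added for 30 min at RT, then streptavidin donor/nickel chelate acceptor beads (10 ug/mL) for 30 min.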
# An asterisk follows results filed as active; ? = inconclusive; . = not tested or not shown; [ ] = remark or other dose. The call rests on the fitted dose curve; in most records, active means well fitted curve in the direction sought with a large enough effect; inconclusive means small, poorly fitted or top-dose-only effect, or another doubt; inactive means no such curve, though single readings can be large; an effect the other way counts as inactive or inconclusive. Potency means the concentration at half of the fitted maximal effect.
SMILES,Sfp PPTase inh,JMJD2A Tudor,BAZ2B block,G9a block,L3MBTL1 block,HP1b binding inh
CCOc1ccc(-c2ccc(SCC(=O)Nc3nnc(CC)s3)nn2)cc1,3%,-18%,-2%,28µM*,.,10%
c1ccc(COc2cccc(CN3CCc4ccccc4C3)c2)cc1,-3%,56µM*,7%,.,39%,21%
O=C(Cn1cnc([N+](=O)[O-])n1)N/N=C/c1ccc(O)cc1O,-13%,63µM*,28µM*,-30%,.,34%
CCOC(=O)c1nc(C)sc1-c1ccnn1S(=O)(=O)c1ccccc1C(F)(F)F,50µM*,-4%,18%,.,9%,18%
O=C(O)c1cccc(N=NN2CCOCC2)c1,7%,-7%,-23%,16µM*,2%,38%
NS(=O)(=O)c1ccc(CCNC(=O)Cn2c(-c3cccs3)cc3ccccc32)cc1,.,2%,2%,2%[59 µM],.,28%
Cc1ccc2oc(=O)c3cc(C(=O)NCCN4CCc5ccccc5C4)sc3c2c1,-19%,-24%,-28%,50µM*,-13%,39%
CCCn1c(-c2ccc(F)cc2)n[nH]c1=S,-4%,5.6µM*,17%,22µM*,-6%,15%
CO[C@H]1C[C@@H]2CC[C@@H](C)[C@@](O)(O2)C(=O)C(=O)N2CCCC[C@H]2C(=O)O[C@H]([C@H](C)C[C@@H]2CC[C@@H](OCCO)[C@H](OC)C2)CC(=O)[C@H](C)/C=C(\C)[C@@H](O)[C@@H](OC)C(=O)[C@H](C)C[C@H](C)/C=C/C=C/C=C/1C,-16%,.,.,-38%[12.7 µM],.,.
CC(Sc1nc(N)cc(=O)[nH]1)C(=O)Nc1sc2c(c1C#N)CCCC2 (stereo unspecified),7%,-9%[11.4 µM],-7%,11%,-10%,31%
COc1cccc(CN2CCC(C(=O)Nc3ccc(Oc4cccnc4)cc3)CC2)c1,12%,-16%,-23%,13%,.,19%
O=C(Nc1ccc(Nc2ccccc2)cc1)c1ccc(Br)o1,5%,40µM*,22µM*,35µM*,-21%,?
CCOC(=O)C1=C(CC)OC(N)=C(C#N)C1c1ccc(OC)cc1OC (stereo unspecified),11%,-18%,-4%,-12%[59 µM],26%,33%
O=C(Oc1ccc(Br)cc1C(=S)N1CCOCC1)c1ccc(F)cc1,32µM*,-36%,?,.,.,-36%
CCC(=O)Nc1c2c(nn1-c1ccc(C)cc1C)CSC2,?,-13%,-3%,50µM*,-3%,23%
COc1ccccc1NC(=O)c1cc2cc3ccc(OC)c(Cl)c3nc2s1,.,56µM*,79µM*,28µM*,.,5%[57 µM]
CCCCNCC(O)(c1ccc(Cl)cc1)c1ccc(Cl)cc1,17%,1%,2%,1%,36%,10%
CCn1cc(C(=O)NCCc2ccccc2)c(=O)c2cc(F)c(N3CCN(C)CC3)cc21,-5%,-11%,2%,-26%[59 µM],1%,22%
O=c1c2ccccc2c(C=NCc2ccccn2)c(O)n1-c1ccccc1,15%,-2%,-5%,11%[59 µM],3%,49%
Cc1ccc(S(=O)(=O)c2nnn3c2nc(NCc2ccc4c(c2)OCO4)c2sccc23)cc1,.,-22%,-3%,-9%[59 µM],.,7%
Cc1nn(-c2ccc(N3CCCC3)nn2)c(C)c1CCC(=O)Nc1ccc(F)cc1F,.,-23%,-20%,13%[59 µM],.,38%
CN1CC[C@H](c2c(O)cc(O)c3c(=O)cc(-c4ccccc4Cl)oc23)[C@@H](O)C1,.,-34%,.,.,.,-2%
CCOC(=O)c1ccc(Nc2c(-c3ccc(N(C)C)cc3)nc3nc[nH]n23)cc1,.,-34%,?,16µM*,.,-15%
COc1ccc(CNC(=O)Cn2nc(C)c3nn(-c4ccc(Cl)cc4)c(C)c3c2=O)cc1,.,-13%,8%,17%[59 µM],.,16%[57 µM]
CC1CCC(C(C)C)[C@H](OC(=O)c2ccccc2)C1 (stereo partly specified),13%,.,.,.,.,.
SMILES,Sfp PPTase inh,JMJD2A Tudor,BAZ2B block,G9a block,L3MBTL1 block,HP1b binding inh
CCN1CCN(c2ccc(S(=O)(=O)N3CCCCC3)cc2NC(=O)Cc2ccccc2)CC1,.,?,-8%,6.3µM*,-1%,-8%
O=C(Cn1nc2c(cc1=O)CCCC2)NCc1ccccc1Cl,.,-7%,3%,-1%[59 µM],.,29%[57 µM]
Cc1[nH]nc(SCC(=O)N2CCC(C)CC2)c1[N+](=O)[O-],89µM*,1%,-26%,?,.,30%
CCNC(=S)Nc1ccc(N2CCCCC2)cc1,-18%,-30%[57.1 µM],35µM*,32µM*,.,?
O=c1/c(=C\c2ccc3c(c2)OCO3)sc2n1CCCN=2,7%,-16%,1%,-9%,5%,0%
N/C(=N\OC(=O)c1ccccc1[N+](=O)[O-])c1cccnc1,11%,-9%,11%,?,-15%,38%
Cc1ccc(C)c(-n2[nH]c3c4c(ccc3c2=O)C(=O)c2ccccc2C4=O)c1,-8%,?,45µM*,-7%[59 µM],-6%,50µM*
O=C(Nc1nncs1)c1cccnc1Cl,8%,-18%,-5%,1.4µM*,10%,5%
Cc1ccc2nc3[nH]c(=O)[nH]c(=O)c3c(N)c2c1,.,-21%,.,.,.,-1%[57 µM]
CCCOC(=O)c1c(N)sc2c1CCC2,50µM*,?,?,50µM*,-8%,?
CCCn1nnc(NC(=S)NC(=O)CC)n1,40µM*,2.8µM*,-33%,8.9µM*,.,?
CCN1CCN(c2ccc(NC(=O)CCc3c(C)nc4c(-c5ccccc5)c(C)nn4c3C)cc2)CC1,7%,?,-7%,79µM*,-5%,-6%
COc1cccc2cc(S(=O)(=O)c3ccc(F)c(C)c3)c(=O)oc12,.,-9%,-13%,-20%[59 µM],.,30%
COc1cc(CN2CCNC(=O)C2CC(=O)NCCCC2CCCC2)cc(OC)c1 (stereo unspecified),4%,-26%,-22%,71µM*,.,21%
COc1cc(C(=O)NC(=S)Nc2ccccc2N2CCOCC2)cc(OC)c1OC,35µM*,?,40µM*,14µM*,.,-10%
COc1ccc(-c2cc(C(=O)Oc3ccc(C#N)cc3)no2)cc1,.,?,-24%,-34%[59 µM],.,30%
N#Cc1cc2c(=O)n3ccccc3nc2n(Cc2ccco2)c1=NC(=O)c1ccco1,40µM*,?,-12%,?,3%,17%
CCCN(Cc1cccs1)C(=O)Nc1cc(C)ccc1OC,.,47%,22%,5%[59 µM],.,88%
Cn1cccc1/C=N/n1c(-c2ccc(Cl)cc2)n[nH]c1=S,3%,-16%,3%,?,?,35%
CCCN1CCC(=O)N([C@H](CO)CC(C)C)CC1,4%,-12%,-26%,32µM*,5%,12%
CCCCOc1ccc(C(=O)NCc2nnnn2-c2ccc(C)c(C)c2)cc1,.,-15%,2%,4%[59 µM],.,22%[57 µM]
CCOC(=O)C1=C(C)c2ccccc2OC1(CC)C(=O)OCC (stereo unspecified),-5%,53%,.,88%,26%,111%
